The record followed here is PubChem BioAssay AID1347418 (Sanford-Burnham Center for Chemical Genomics, 2020).

Screen size: about 1,300 compounds; about 750 (58%) were called active. The list shows a part of the results. Values without a mark were called inactive.

For this assay, the target named is Sulfhydryl oxidase 1 (Homo sapiens) (UniProt O00391). Put plainly: inhibition of human sulfhydryl oxidase QSOX1 – biochemical, ROS-Glo H2O2 luminescence, HTS, primary screen (AID 1347418). As to conditions: recombinant QSOX1, ROS-Glo H2O2 luminescence; at 12.5 µM; hits give high values; active = any value above zero.
Chain of Sulfhydryl oxidase 1 (Homo sapiens) (O00391 whole entry, looked up): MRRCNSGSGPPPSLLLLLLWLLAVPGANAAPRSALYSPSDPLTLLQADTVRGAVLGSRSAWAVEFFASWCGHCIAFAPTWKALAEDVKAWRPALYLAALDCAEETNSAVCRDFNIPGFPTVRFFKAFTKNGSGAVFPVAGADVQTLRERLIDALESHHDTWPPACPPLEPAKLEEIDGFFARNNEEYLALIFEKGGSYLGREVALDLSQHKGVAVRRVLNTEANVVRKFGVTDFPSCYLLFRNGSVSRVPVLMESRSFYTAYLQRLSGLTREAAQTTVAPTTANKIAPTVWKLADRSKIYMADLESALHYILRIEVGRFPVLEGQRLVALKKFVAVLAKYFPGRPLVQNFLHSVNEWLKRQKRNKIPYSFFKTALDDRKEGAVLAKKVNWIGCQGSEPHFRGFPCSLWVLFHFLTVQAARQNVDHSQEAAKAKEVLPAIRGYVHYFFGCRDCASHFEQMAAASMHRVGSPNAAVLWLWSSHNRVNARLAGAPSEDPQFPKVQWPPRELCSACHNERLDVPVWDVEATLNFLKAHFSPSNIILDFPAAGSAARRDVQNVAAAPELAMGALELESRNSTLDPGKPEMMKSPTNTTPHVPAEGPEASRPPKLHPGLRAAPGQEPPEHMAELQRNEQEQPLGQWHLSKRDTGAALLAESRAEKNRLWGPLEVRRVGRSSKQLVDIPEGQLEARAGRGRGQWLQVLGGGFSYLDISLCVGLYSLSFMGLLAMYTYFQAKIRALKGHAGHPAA
With `O=C1NC(c2cccc([N+](=O)[O-])c2)=CCN1c1ccccc1O`, the inhibition was 3.1% (active). Regarding `Nc1nc(Cl)nc2c1ncn2[C@@H]1O[C@H](CO)[C@H](O)C1O` (some centres not stated), the inhibition was -0.3%. Regarding `c1ccc2c(c1)CCCC2C1=NCCN1` (configuration not stated), the inhibition is -3.7%.

Take `CC1CCN(CC[C@H]2CCCN2S(=O)(=O)c2cccc(O)c2)CC1`: the inhibition is -3.7%. Turning to `COC(=O)[C@@H](N)Cc1ccc(O)c(O)c1`, the inhibition was 1.3% (active). With `CC(C)(Sc1ccc(CCN(CCCCC2CCCCC2)C(=O)NC2CCCCC2)cc1)C(=O)O` the figure was 0.8% (active). As for `O=C(O)CC1CCCc2ccccc2C1O` (configuration not stated), the inhibition was -2.6%.

Take `CN(C)c1nc2c(Br)c(Br)c(Br)c(Br)c2[nH]1`: the inhibition was 7% (active). Turning to `CCN1CCCC1CNC(=O)c1cc(S(=O)(=O)CC)c(N)cc1OC` (configuration not stated), the inhibition was -1%. As for `CCN1CCC[C@H]1CNC(=O)c1c(O)c(Cl)cc(Cl)c1OC`, the inhibition is 2.3% (active). Turning to `N#C/C(=C\c1ccc(O)c(O)c1)C(=O)NCCCNC(=O)/C(C#N)=C/c1ccc(O)c(O)c1`, the inhibition was 25% (active). Turning to `CC(C)(C(=O)O)c1ccc(C(O)CCCN2CCC(C(O)(c3ccccc3)c3ccccc3)CC2)cc1` (configuration not stated), the inhibition was -1.3%. In the case of `O=Nc1c(-c2c(O)[nH]c3ccccc23)[nH]c2ccccc12`, the inhibition is 42.8% (active). `OC[C@H]1O[C@@H](n2cnc3cncnc32)[C@H](O)[C@@H]1O`: the inhibition was 4.9% (active). Take `O=C(O)[C@H]1NCCC[C@H]1C(=O)O`: the inhibition is -0.4%. In the case of `COc1cc(OC)c(/C=C2/C(=O)Nc3ccccc32)c(OC)c1`, the inhibition is -8.1%. Regarding `CN(C)CCCN1c2ccccc2CCc2ccccc21`, the inhibition is 11.1% (active).

Regarding `COc1cc2nc(N(C)CCCNC(=O)C3CCCO3)nc(N)c2cc1OC` (configuration not stated), the inhibition is 1.1% (active). On to `CC(C)NCC(O)COc1ccc(CCOCC2CC2)cc1` (configuration not stated), for which the inhibition was -0.5%. Regarding `NCCS(=O)(=O)O`, the inhibition is -4.9%.

With `Nc1nc(OCC2CCCCC2)c2[nH]cnc2n1`, the inhibition is 0%. Regarding `CC(C)C[C@H](NC(=O)C1OC1C(=O)O)C(=O)NCCCCN=C(N)N` (some centres not stated), the inhibition was 10.1% (active). For `COc1cc(/C=C(\C#N)C(=O)c2ccc(O)c(O)c2)cc(I)c1O`, the inhibition was 27.3% (active). Take `CNC[C@H](O)c1cccc(O)c1`: the inhibition is -3.5%. With `Nc1c2c(nc3ccccc13)CCCC2`, the inhibition was -3.1%. For `O=C1Cc2c([nH]c3ccc(Br)cc23)-c2ccccc2N1`, the inhibition is -0.3%. Consider `NCCSSCCN`, for which the inhibition was 10.5% (active). Under `NC(N)=NC(=O)Cc1c(Cl)cccc1Cl` stands -6.8%. On to `Nc1ccn([C@@H]2O[C@H](CO)[C@@H](O)C2O)c(=O)n1` (some centres not stated), for which the inhibition is 6% (active). As to `CN1CCN(CCCN2c3ccccc3Sc3ccc(C(F)(F)F)cc32)CC1`, the inhibition is 27.4% (active). For `NCCCCN`, the inhibition was -2.1%. With `CC[C@@H](CO)Nc1nc(NCc2ccccc2)c2ncn(C(C)C)c2n1` the figure was 6.3% (active). Turning to `COc1ccc(NC(=O)/C=C/c2ccc(Cl)cc2)cc1`, the inhibition is 12.1% (active).

With `Cc1ccc(S(=O)(=O)N[C@@H](Cc2ccccc2)C(=O)CCl)cc1`, the inhibition was -8.2%. Regarding `COc1cc2nc(N3CCN(C(=O)OCc4ccccc4)C(C(=O)NC(C)(C)C)C3)nc(N)c2cc1OC` (configuration not stated), the inhibition was 4.3% (active). Take `NC(=O)c1ccccc1`: the inhibition was 7.2% (active). `C=CCc1ccccc1OCC(O)CNC(C)C` (configuration not stated): the inhibition is 6.4% (active). For the compound `CC(=O)[C@H]1CC[C+]2C3CC=C4C[C@@H](OS(=O)(=O)[O-])CC[C@]4(C)C3CC[C@@]21C` (some centres not stated), the inhibition was 1.8% (active). Under `O=C1OC(=O)C2C3CCC(O3)C12` (configuration not stated) stands -1.3%. With `COc1cc(CNC(=O)CCCCCCC(C)C)ccc1O` the figure was 7.6% (active); with `Cn1cnc2c1c(=O)[nH]c(=O)n2C`, 3.2% (active); with `N=C(N)N1CCc2ccccc2C1`, -3.7%. Under `CCOC(=O)Nc1ccc(NCc2ccc(F)cc2)nc1N` stands 9.8% (active); under `CC[C@H](NC(=O)c1c(C)c(-c2ccccc2)nc2ccccc12)c1ccccc1`, -2%. Turning to `O=[N+]([O-])c1ccc(CSc2ncnc3c2ncn3[C@@H]2O[C@H](CO)[C@H](O)C2O)cc1` (some centres not stated), the inhibition is -2.9%. In the case of `COc1cccc(C(=O)NCCN2CCN(c3ccc(Cl)cc3)CC2)c1`, the inhibition was 21.7% (active). As to `O[Si](CCCN1CCCCC1)(c1ccc(F)cc1)C1CCCCC1` (configuration not stated), the inhibition is -3.8%. Take `COc1ccc2c(c1)c(CC(=O)O)c(C)n2C(=O)c1ccccc1`: the inhibition is -3.5%.

In the case of `CCCCCCCC/C=C\CCCCCCCC(=O)NCCO`, the inhibition is 6.9% (active). Take `O=c1onc2cnc3ccccc3n12`: the inhibition is 1.7% (active). Take `COC(=O)[C@H]1[C@H]2C[C@@H]3c4[nH]c5cc(OC)ccc5c4CCN3C[C@H]2C[C@@H](OC(=O)c2cc(OC)c(OC)c(OC)c2)[C@@H]1OC`: the inhibition is 11.6% (active). With `CCNC(=O)[C@H]1O[C@@H](n2cnc3c(N)nc(NCCc4ccc(CCC(=O)O)cc4)nc32)C(O)[C@H]1O` (some centres not stated) the figure was 1.5% (active); with `O=C(c1ccc(OCCCc2cnc[nH]2)cc1)C1CC1`, -3.2%; with `COc1cc2nc(N3CCN(C(=O)c4ccco4)CC3)nc(N)c2cc1OC`, -0.3%.

As for `CC(N)(Cc1ccc(O)c(O)c1)C(=O)O` (configuration not stated), the inhibition is 2.4% (active). Consider `CNCCNS(=O)(=O)c1cccc2cnccc12`, for which the inhibition is -3%. With `N#C/C(=C\c1ccc(-c2cc(Cl)ccc2Cl)o1)C(=O)Nc1cccc2ncccc12`, the inhibition is 3.5% (active). For `COc1ccc(CCN(C)CCc2ccc(OC)c(OC)c2)cc1OC`, the inhibition is -0.5%.

Consider `COC(=O)C1=C(C)NC(C)=C(C(=O)OC)C1c1ccccc1[N+](=O)[O-]`, for which the inhibition is -1.1%. Take `CC(C)(C)c1cc(/C=C(\C#N)C(N)=S)cc(C(C)(C)C)c1O`: the inhibition was 37.7% (active). On to `Cc1cc2c(C(C)C)c(O)c(O)c(C=O)c2c(O)c1-c1c(C)cc2c(C(C)C)c(O)c(O)c(C=O)c2c1O`, for which the inhibition was 50.4% (active).

`Brc1c(Br)c(Br)c2n[nH]nc2c1Br`: the inhibition was 1% (active).

As for `O=C(O)C1CCCN(CCC=C(c2ccccc2)c2ccccc2)C1` (configuration not stated), the inhibition was -3.9%.

For `Nc1c2c(nc3ccccc13)CCCC2O` (configuration not stated), the inhibition is -1%. Regarding `CCn1cc(C(=O)O)c(=O)c2cc(F)c(N3CCNC(C)C3)c(F)c21` (configuration not stated), the inhibition was -1.7%. Regarding `CCCN(CCc1ccccc1)C1CCc2c(O)cccc2C1` (configuration not stated), the inhibition is -0.3%. For the compound `N[C@@H](Cc1ccc(O)c(O)c1)C(=O)O`, the inhibition is 9.8% (active). As for `CNCCCC1c2ccccc2C=Cc2ccccc21`, the inhibition is -4.7%.

As for `CN(C)[C@@H]1C(=O)C(C(N)=O)=C(O)[C@@]2(O)C(=O)C3=C(O)c4c(O)ccc(Cl)c4[C@@H](O)[C@H]3C[C@@H]12`, the inhibition is 9.5% (active). For the compound `CCN(CC)C(=O)c1ccc(O)c(OC)c1`, the inhibition is 6.8% (active). Turning to `CN1CCC(=C2c3ccccc3CC(=O)c3sccc32)CC1`, the inhibition is 0.8% (active). For the compound `O=Nc1c(-c2c(O)[nH]c3cc(Br)ccc23)[nH]c2ccccc12`, the inhibition was 27.6% (active). Under `COC(=O)C(N)Cc1ccc(Cl)cc1` (configuration not stated) stands 9.7% (active); under `N=C(N)c1ccc(OCCCCCOc2ccc(C(=N)N)cc2)cc1`, 1.1% (active); under `CC(N)=NCCCC[C@@H](N)C(=O)O`, -0.6%. Consider `COc1ccc(Cl)cc1C(=O)NCCc1ccc(S(=O)(=O)NC(=O)NC2CCCCC2)cc1`, for which the inhibition was -5.6%. Regarding `CCCCN1CCC(n2c(=O)[nH]c3ccccc32)CC1`, the inhibition was -1.6%. On to `CCC(=O)N1CCN(C(=O)c2ccccc2)CC1`, for which the inhibition is -5.7%.

Turning to `Nc1cc(Cl)c(NC2=NCCN2)c(Cl)c1`, the inhibition is -2.8%.

In the case of `CSc1ccccc1N1CCN(CCCCCC(=O)NC2CCCc3ccccc32)CC1` (configuration not stated), the inhibition is -1.2%.

With `Cc1ccccc1N1C(=O)c2cc(S(N)(=O)=O)c(Cl)cc2NC1C` (configuration not stated), the inhibition was 0.3% (active).

For the compound `NCCCNCCSP(=O)(O)O`, the inhibition is 1.1% (active). With `C1COC(NC(C2CC2)C2CC2)=N1` the figure was 0.6% (active). `CNC(=O)Oc1ccc2c(c1)[C@]1(C)CCN(C)[C@@H]1N2C`: the inhibition is 2.6% (active). Take `COC(=O)C1=C(C)NC(C)=C(C(=O)OCCN(C)Cc2ccccc2)C1c1cccc([N+](=O)[O-])c1` (configuration not stated): the inhibition is -1.6%. With `CCCN(CCC)CCc1cccc2c1CC(=O)N2` the figure was 1.5% (active); with `O=c1[nH]cnc2[nH]ncc12`, 7.1% (active); with `C[C@H]1c2cccc(O)c2C(O)=C2C(=O)[C@]3(O)C(O)=C(C(N)=O)C(=O)[C@@H](N(C)C)[C@@H]3[C@@H](O)[C@@H]21`, -1.5%. Under `CCN(c1nc(N)c(C(=O)N=C(N)N)nc1Cl)C(C)C` stands -3.8%; under `COC1(C2=NCCN2)COc2ccccc2O1` (configuration not stated), 3.2% (active). As to `O=C(O)C1CN(CCCP(=O)(O)O)CCN1` (configuration not stated), the inhibition was 2.1% (active). As to `CCCOc1ccccc1-c1nc2n[nH]nc2c(=O)[nH]1`, the inhibition is -3%. Regarding `CN1CCc2cc(NC(=O)Nc3cccnc3)ccc21`, the inhibition is 7.1% (active). Under `COc1ccc(-c2cc3ncc(C)n3c(Nc3ncccc3C(N)=O)n2)cc1OC` stands -0.2%.

Turning to `NC1(C(=O)O)CCCCC1`, the inhibition is -3.9%. Turning to `Cc1ccc(S(=O)(=O)NC(=O)NN2CCCCCC2)cc1`, the inhibition is 4.7% (active). In the case of `CN(C)C(=O)n1nnnc1Cc1ccc(-c2ccccc2)cc1`, the inhibition is 5.2% (active). As for `CN(C)CCC(c1ccc(Cl)cc1)c1ccccn1` (configuration not stated), the inhibition was 2.8% (active). As to `CCN(CC)CCn1c(=O)c(Cc2ccc(OC)cc2)nc2ccccc21`, the inhibition was 1.7% (active). With `Oc1ccc(O)cc1`, the inhibition was 11.1% (active).

`Cc1cccc(C2CN(C)CCc3c2cc(O)c(O)c3Cl)c1` (configuration not stated): the inhibition is 25% (active). With `c1cnc2c(c1)ccc1cccnc12`, the inhibition was -2.1%. Under `NC[C@H]1O[C@@H](n2cnc3c(N)ncnc32)[C@H](O)[C@@H]1O` stands -4.6%.

For the compound `CCN(CC)CC#CCOC(=O)C(O)(c1ccccc1)C1CCCCC1` (configuration not stated), the inhibition was -2.5%.

`COc1ccc(C(=O)NCc2cccnc2)cc1C(=O)NCc1cccnc1`: the inhibition is -2.9%. For the compound `CC(C)C[C@H](NC(=O)[C@H](O)[C@H](N)Cc1ccccc1)C(=O)O`, the inhibition is 9.6% (active). Consider `Clc1ccccc1C(c1ccccc1)(c1ccccc1)n1ccnc1`, for which the inhibition is 10.5% (active).
